Shiga inhibitor: A qHTS for Small Molecule Inhibitors of Shiga Toxin. inhibition, % at 38.7 µM. AID 2315, 2010. Vero cells, Shiga toxin protein synthesis inhibition reporter. actives 9.2% (n = 290,000); in the data active = inhibition mostly above about 28%, no sharp cut-off; inactive = mostly below about 43%
Tb PYK inh: qHTS of Trypanosoma Brucei Inhibitors; pyruvate kinase (Trypanosoma brucei), Q57TT1; TbPYK enzyme, Kinase-Glo Plus ATP luminescence, 45 min; Potency, µM (series often up to 76.8 µM), actives largely listed as inhibitors; actives 0.12% (n = 410,000); AID 624173, 2012; note: nearly all actives have a fitted effect of over 50% in size
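Luminescent Kinase-Glo Plus end-point after 45 min room-temperature reaction of T. brucei pyruvate kinase started with 130 uM ADP (final). Buffer TEA 50 mM pH 7.2 with KCl, MgCl2, BSA, Tween-20; titration-based qHTS with fitted concentration-effect curves.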
RE007 growth inh: qHTS Assay for Inhibitors of the HIV-1 protein Vpr; S. pombe RE007 Vpr strain, BacTiter-Glo ATP luminescence, 24 h; Potency, µM (highest dose often 92.2 µM), hits mostly inhibitors; actives 0.21% (n = 360,000); AID 651644, 2012; active = well fitted falling curve with a large enough effect; inconclusive = small, poorly fitted or top-dose-only effect; inactive = no such curve, though single readings can be large or run the other way; note: nearly all actives have a fitted effect of over 50% in size
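Fission yeast RE007 carrying one integrated HIV-1 vpr copy, seeded at OD 0.01 in PMG+AL medium with 23 nL pinned compound. Grown 24 h at 30 degrees; viability read by BacTiter-Glo luminescence after 5 min.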
CHX counter-1: Cycloheximide Counterscreen for Small Molecule Inhibitors of Shiga Toxin. cell reporter, cycloheximide protein synthesis inhibition counterscreen. max response, %. actives 12% (n = 300,000). AID 2314, 2010; in the data active = max response mostly above about 13%, no sharp cut-off; inactive = mostly below about 14%; note: read at 38.3 µM for the half of the compounds with a filed dose
LmPK inh: qHTS Assay for Inhibitors of Leishmania Mexicana Pyruvate Kinase (LmPK); Q27686; purified LmPK, Kinase-Glo ATP luminescence, 1 h; Potency, µM (highest dose often 57.5 µM), most hits filed as inhibitors; actives 0.37% (n = 290,000); AID 1721, 2009
Target sequence (Q27686 whole entry, looked up): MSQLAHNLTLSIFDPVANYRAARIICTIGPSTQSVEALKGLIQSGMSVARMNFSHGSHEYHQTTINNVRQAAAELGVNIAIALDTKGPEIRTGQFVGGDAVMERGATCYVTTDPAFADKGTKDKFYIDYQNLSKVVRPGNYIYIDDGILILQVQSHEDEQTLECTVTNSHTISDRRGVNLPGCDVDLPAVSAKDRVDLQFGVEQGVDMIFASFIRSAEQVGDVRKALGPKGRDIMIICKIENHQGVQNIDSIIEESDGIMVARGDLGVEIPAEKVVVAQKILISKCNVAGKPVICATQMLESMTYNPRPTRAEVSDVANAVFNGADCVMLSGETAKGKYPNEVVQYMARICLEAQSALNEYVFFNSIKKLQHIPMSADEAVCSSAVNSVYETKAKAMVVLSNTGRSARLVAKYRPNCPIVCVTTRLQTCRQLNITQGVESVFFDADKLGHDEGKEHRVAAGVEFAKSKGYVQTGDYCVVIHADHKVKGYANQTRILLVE
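In 50 mM imidazole pH 7.2 with 7 mM MgCl2, LmPK (0.1 nM) turned over PEP (0.5 mM) and ADP (0.1 mM) for 1 h at room temperature. Luciferase read-out of ATP.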
FBPA Giardia inh: qHTS Assay for Inhibitors of Fructose-1,6-bisphosphate Aldolase from Giardia Lamblia | actives 0.71% (n = 290,000) | Potency, µM (highest dose often 59.6 µM), actives largely listed as inhibitors | AID 2451, 2010 | purified Giardia FBPA | A8B2U2; note: nearly all actives have a fitted effect of over 55% in size
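40 nM FBPA preincubated 10 min at RT with compound (up to 57.5 uM final), then substrate plus GAPDH/TPI/NAD/arsenate coupling and diaphorase/resazurin added. Fluorescence read after 20 min at RT, 525/598 nm.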
CHX counter-2: Cycloheximide Counterscreen for Small Molecule Inhibitors of Shiga Toxin (Confirmatory). shares compounds with Shiga inhibitor. Cycloheximide counterscreen, protein synthesis reporter, Shiga toxin assay. Potency, µM (top dose mostly 38.3 µM), most hits filed as activators. actives 3% (n = 510). AID 2318, 2010; calls by dose curve
Large screens that a line does not name were inactive (follow-up assays come after a bar, where shown); ! = repeats disagree. Many of the other results were omitted from the sample, so hits are more common in it than they were. Unless noted, calls come from the whole dose curve; as a rule, active = well fitted curve in the direction sought with a large enough effect; inconclusive = small, poorly fitted or top-dose-only effect, or another doubt; inactive = no such curve, though single readings can be large; an effect the other way counts as inactive or inconclusive.

COc1ccc(CCn2c(C)nc3c(c(=O)c4ccccc4n3C)c2=O)cc1	none
Cc1ccc(N2CCN(C(=O)c3ccccc3NC(=O)c3ccccc3C(=O)O)CC2)cc1	Shiga inhibitor 39 | CHX counter-2 inactive
CC(=O)c1cccc(NC(=O)/C(=C/c2ccco2)NC(=O)c2ccco2)c1	Shiga inhibitor 27 (no result: FBPA Giardia inh) | CHX counter-2 inactive
C=C1N[C@]2(C(=O)COC(C)=O)[C@@H](C[C@H]3[C@@H]4CCC5=CC(=O)C=C[C@]5(C)[C@H]4[C@@H](O)C[C@@]32C)O1	none (no result: Shiga inhibitor, RE007 growth inh, CHX counter-1, LmPK inh, FBPA Giardia inh)
CC1CC(C)CN(C(=O)C(NS(=O)(=O)c2ccc(Br)s2)c2ccccc2)C1 (stereo not given)	Shiga inhibitor active | CHX counter-2 inactive
Cc1ccccc1-c1cncnc1N(C)Cc1ccco1	none (no result: Shiga inhibitor, Tb PYK inh, RE007 growth inh, CHX counter-1, LmPK inh)
NCC(=O)NCC(=O)OCc1ccccc1	none
O=C(CNC(=O)c1ccccc1)Nc1ccsc1C(=O)O	none
N#CCCn1c(=O)c(-c2ccccc2)nc2cnc(Oc3ccccc3)nc21	none (no result: Shiga inhibitor, RE007 growth inh, CHX counter-1, LmPK inh)
Cn1sc(=O)n(Cc2ccccc2)c1=O	none (no result: Tb PYK inh, RE007 growth inh, LmPK inh)
CC1CCN(C(=O)Cn2ncc3c4ccccc4n(Cc4ccc(Cl)cc4)c3c2=O)CC1	none (no result: Shiga inhibitor, RE007 growth inh, CHX counter-1, LmPK inh, FBPA Giardia inh)
CC1CCCN(CCSc2ccc(Cl)cc2)C1 (stereo not given)	Shiga inhibitor 30 | CHX counter-2 inactive
Cc1ccccc1CNC(=O)c1nn(-c2ccccc2F)nc1CO	none (no result: Shiga inhibitor, RE007 growth inh, CHX counter-1, LmPK inh, FBPA Giardia inh)
Cc1ccc(CSC(Nc2ccc(F)cc2)=C(C#N)C#N)cc1	Shiga inhibitor 21 | CHX counter-2 inactive
C/C1=C\[C@@H](O)C(C(C)C)C(OC(=O)c2ccc(O)cc2)C/C(C)=C/CC1 (stereo not given in full)	Shiga inhibitor 24 (no result: Tb PYK inh, RE007 growth inh, LmPK inh) | CHX counter-2 inconclusive
Cc1cc(=O)oc2cc(NC(=O)c3c(Cl)cnn3C)ccc12	none (no result: FBPA Giardia inh)
COc1ccc(NC(=O)CN(C)S(=O)(=O)c2ccc(Br)s2)cc1OC	Shiga inhibitor 34 | CHX counter-2 inactive
COc1ccccc1NC(=O)Nc1cc(F)ccc1F	Shiga inhibitor 132 | CHX counter-2 inconclusive
Cc1cccc(-n2cnc3cc(C(=O)NC4CCCCCC4)ccc32)c1	none (no result: Shiga inhibitor, RE007 growth inh, CHX counter-1, LmPK inh, FBPA Giardia inh)
O=C1/C(=C/c2ccncc2)Oc2cc(OS(=O)(=O)c3ccccc3)ccc21	none
Cc1ccc2c(c1C)NC(C(=O)O)C1CC=CC21 (stereo not given)	Shiga inhibitor 110!, Tb PYK inh inconclusive | CHX counter-2 inactive
CCc1nc2ccccc2c(=O)n1NCCc1ccccc1	Shiga inhibitor 49 | CHX counter-2 inactive
O=C(NC(=S)Nc1ccccc1N1CCCC1)c1ccccc1[N+](=O)[O-]	none
O=C(CSCc1ccco1)NC1CCCC1	Shiga inhibitor 29 | CHX counter-2 inactive
COc1ccc(Cn2nnnc2C(C(C)C)N(Cc2ccco2)Cc2cccs2)cc1 (stereo not given)	Shiga inhibitor 44 | CHX counter-2 inactive
O=C(C1CC1)N1CCN(c2nc3c(Cl)cccc3s2)CC1	none (no result: Shiga inhibitor, RE007 growth inh, CHX counter-1, LmPK inh, FBPA Giardia inh)
COc1ccccc1C(=O)Nc1ccc(N2CCN(C(C)=O)CC2)cc1	Shiga inhibitor 53 | CHX counter-2 inactive
Cc1oc(C(C)(C)C)cc1C(=O)NCC(=O)NCC(=O)O	Shiga inhibitor 50 | CHX counter-2 inactive
Cc1ccccc1C(=O)NN1CCOCC1	Shiga inhibitor 21 | CHX counter-2 inactive
CCOc1ccc2nc(N3CCC(C(=O)N4CCN(C(=O)c5ccco5)CC4)CC3)sc2c1	none

Assay outcomes deposited in PubChem by National Center for Advancing Translational Sciences (NCATS).
